Assay outcomes as filed in PubChem BioAssay.
A selection: hits, their analogues and other compounds. The true share with any hit is near 21%.
NS1 function inh – qHTS Assay for Inhibitors of Influenza NS1 Protein Function. AID 2326, 2010. Potency, µM (titrated, usually from 46.1 µM), without a hit: at the highest dose activity, positive = more growth. 0.4% of 270,000 active; note: potency is the fitted concentration of half-maximal effect; actives are rising curves; nearly all actives have a fitted effect of over 50% in size
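In this qHTS, NS1 from influenza A is expressed in budding yeast, where it slows growth. Cells are switched from glucose to 2% galactose medium (pH 6.0, -URA), treated with compound, and growth recovery is read at OD600.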
SARS PLpro yeast – qHTS of Yeast-based Assay for SARS-CoV PLP; 0.19% of 330,000 active; S. cerevisiae expressing SARS-CoV PLpro, growth rescue; Potency, µM (top dose mostly 32.9 µM), for inactives: at the top dose activity, positive = growth rescue, hits mostly activators; note: potency is the fitted concentration of half-maximal effect; 0% is about no effect; nearly all actives have a fitted effect of over 55% in size
Pf growth 96h – Primary qHTS for delayed death inhibitors of the malarial parasite plastid, 96 hour incubation; Potency, µM (highest dose often 28.7 µM), inactives show at the highest dose activity change, negative = inhibition, hits mostly inhibitors; 6.9% of 320,000 active; P. falciparum luciferase reporter growth, 96 h; active = well fitted inhibition curve with a large enough effect; inconclusive = small, poorly fitted or top-dose-only effect, or another doubt; inactive = no such curve, though single readings can be large or run the other way; note: potency is the fitted concentration of half-maximal effect; % is set by controls: 0 for no effect and ±100 for the full control effect
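Two-generation exposure (96 h) targets delayed-death phenotype. Reporter parasites carrying integrated firefly luciferase, in red cells at 2% hematocrit and 0.05% parasitemia final, kept at 37 C, 5% CO2; luminescence loss indicates inhibition.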
Pf growth 48h – Primary qHTS for delayed death inhibitors of the malarial parasite plastid, 48 hour incubation; P. falciparum luciferase growth in erythrocytes, 48 h; Potency, µM (doses to about 28.7 µM), for inactives: at the highest dose activity change, negative = inhibition, actives largely listed as inhibitors; 5.9% of 310,000 active; active = well fitted inhibition curve with a large enough effect; inconclusive = small, poorly fitted or top-dose-only effect, or another doubt; inactive = no such curve, though single readings can be large or run the other way; note: potency is the fitted concentration of half-maximal effect; % is set by controls: 0 for no effect and ±100 for the full control effect
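Luciferase-expressing P. falciparum in infected erythrocytes (2% hematocrit, 0.1% parasitemia final) in RPMI 1640/0.5% Albumax were exposed to compound for 48 hours at 37 C, 5% CO2; growth read as luminescence.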
Shiga toxin inh – A qHTS for Small Molecule Inhibitors of Shiga Toxin | inhibition, % at 38.7 µM | Vero cells, Shiga toxin protein synthesis inhibition reporter | 9.2% of 290,000 active; in the data active = inhibition mostly above about 28%, no sharp cut-off; inactive = mostly below about 43%; note: 0% is about no effect
Cycloheximide cs – Cycloheximide Counterscreen for Small Molecule Inhibitors of Shiga Toxin | cell reporter, cycloheximide protein synthesis inhibition counterscreen | max response, % | 12% of 300,000 active | AID 2314, 2010; in the data active = max response mostly above about 13%, no sharp cut-off; inactive = mostly below about 14%; note: read at 38.3 µM for the half of the compounds with a filed dose; 0% is about no effect
Numbers without * were called inactive; [ ] = dose if it differs, or a comment. Unless noted, calls come from the whole dose curve.

`Cc1ccc2oc(=O)c3cc(C(=O)NCCCN4C(C)CCCC4C)sc3c2c1` (stereo not drawn) gave NS1 function inh 2.8%, SARS PLpro yeast 0.0%, Pf growth 96h -4.1%, Pf growth 48h inconclusive, Shiga toxin inh -2.7 and Cycloheximide cs -1.3.
For COc1cccc(OCc2cc(C(=O)N(C)C3CC(C)(C)NC(C)(C)C3)no2)c1 the results were NS1 function inh -13.1%, SARS PLpro yeast 0.8%, Pf growth 96h 0.0%, Pf growth 48h inconclusive, Shiga toxin inh 27.0 and Cycloheximide cs -1.8.
Screening COc1cccc(C(=O)CSc2nnc(CNc3nc(-c4ccccc4)cs3)n2C)c1 returned NS1 function inh inconclusive, SARS PLpro yeast -6.3%, Pf growth 96h 20.1%, Pf growth 48h inconclusive, Shiga toxin inh -5.7 and Cycloheximide cs 1.2.
Cc1cc(C(=O)NNc2ccc(F)cc2F)no1 was read as NS1 function inh -66.0%, SARS PLpro yeast -1.6%, Pf growth 96h 18.4%, Pf growth 48h 11.3%, Shiga toxin inh -18.6 and Cycloheximide cs -0.8.
`O=C(NC1=NCCS1)c1ccc(C(F)(F)F)cc1` gave NS1 function inh -2.3%, SARS PLpro yeast -2.2%, Pf growth 96h 163.8%, Pf growth 48h 80.4%, Shiga toxin inh 95.7* and Cycloheximide cs 33.7*.
For Cc1ccc(N2C(=O)c3ccccc3C2Nc2ccccc2)nc1 (stereo not drawn) the results were NS1 function inh -8.7%, SARS PLpro yeast -6.7%, Pf growth 96h 10.4µM*, Shiga toxin inh 30.1 and Cycloheximide cs 9.8.
Screening CCOC(=O)c1c(Cl)c(C)nn1-c1nc(OC)cc(OC)n1 returned NS1 function inh -14.1%, SARS PLpro yeast 12.8%, Pf growth 96h -3.2%, Pf growth 48h -8.0%, Shiga toxin inh -2.2 and Cycloheximide cs -3.2.
c1ccc(-c2nnc(SCc3nc4ccccc4[nH]3)n2Cc2ccco2)cc1 was read as NS1 function inh 1.0%, SARS PLpro yeast 13.0%, Pf growth 96h 0.7%, Pf growth 48h -4.5%, Shiga toxin inh -5.5 and Cycloheximide cs 6.4.
`COc1cccc(C(C(=O)NC2CCCC2)N(C(=O)c2ccco2)c2ccccc2)c1OC` (stereo not drawn) gave NS1 function inh 9.5%, SARS PLpro yeast 1.5%, Pf growth 96h -19.0%, Pf growth 48h 9.28µM*, Shiga toxin inh 0.8 and Cycloheximide cs -2.8.
Screening CC(=O)c1ccc(Nc2nc(N3CCOCC3)nc(N3CCOCC3)n2)cc1 returned NS1 function inh -0.1%, SARS PLpro yeast 1.2%, Pf growth 96h -23.1%, Pf growth 48h -4.3%, Shiga toxin inh 31.4 and Cycloheximide cs 17.2*.
Screening Cc1ccc(NC(=O)C(C)Sc2nnc(C)n2C2CC2)cc1S(=O)(=O)N1CCOCC1 (stereo not drawn) returned SARS PLpro yeast -2.5%, Pf growth 96h -11.2% and Pf growth 48h -7.3%.
`CC(=O)c1ccc(OCc2cc(C(=O)N(C)CCOc3ccc(C)cc3)no2)cc1` gave NS1 function inh -13.8%, SARS PLpro yeast -6.7%, Pf growth 96h 18.0%, Pf growth 48h 10.5%, Shiga toxin inh 81.1* and Cycloheximide cs 47.3*.
`CC(C)(C)NC(=O)C(c1ccc(-c2ccccc2)cc1)N(C[C@H]1CC[C@@H]([C@@H]2CC[C@H](CO)O2)O1)C(=O)c1ccccc1F` (stereo partly drawn) gave SARS PLpro yeast 14.9%.
Screening O=C1CN(C(=S)Nc2ccccc2Cl)CCN1 returned SARS PLpro yeast 0.7%, Pf growth 96h 5.2%, Pf growth 48h -3.3%, Shiga toxin inh 0.5 and Cycloheximide cs -1.9.
`O=C(CSC(=S)N1CCSCC1)c1ccc(Cl)cc1` gave SARS PLpro yeast 1.2%, Pf growth 96h 7.5%, Pf growth 48h 398.0%, Shiga toxin inh 82.2* and Cycloheximide cs 39.0*.
`COc1ccc(NC(=S)N2CCc3ccccc32)cc1OC` gave NS1 function inh 15.5%, SARS PLpro yeast 7.7%, Pf growth 96h -16.1%, Pf growth 48h -11.3%, Shiga toxin inh 90.3* and Cycloheximide cs 40.2*.
Screening O=C(OCC(=O)N1CCCC1)c1ccccc1O returned NS1 function inh -4.0%, SARS PLpro yeast -1.0%, Pf growth 96h 191.8%, Pf growth 48h 160.7%, Shiga toxin inh 103.1* and Cycloheximide cs 53.6*.
Screening O=C(Nc1ccc(Cl)cc1)N1CCOCC1 returned NS1 function inh -12.9%, SARS PLpro yeast -0.3%, Pf growth 96h inconclusive, Pf growth 48h 73.1% and Cycloheximide cs 13.7*.
`COc1ccc(NC2CCCN(C(=O)CCN3Cc4ccccc4C3=O)C2)cc1` (stereo not drawn) gave NS1 function inh 1.0%, SARS PLpro yeast -3.1%, Pf growth 96h 8.28µM*, Pf growth 48h 10.0%, Shiga toxin inh 9.4 and Cycloheximide cs 13.9.
Screening N#Cc1ccc(Cl)cc1NC(=O)CSc1nc2nc(-c3cccs3)cc(C(F)(F)F)c2c(=O)[nH]1 returned NS1 function inh -2.8%, SARS PLpro yeast 0.5%, Pf growth 96h 38.3%, Pf growth 48h 29.5%, Shiga toxin inh -2.6 and Cycloheximide cs -0.7.
`Cc1ccc(C(=O)N/C(=C\c2ccc(-c3ccc(Cl)cc3)o2)C(=O)NCCCN(C)C)cc1` gave SARS PLpro yeast -0.5%, Pf growth 96h 9.28µM*, Pf growth 48h 10.4µM*, Shiga toxin inh -17.7 and Cycloheximide cs -21.0.
CCn1c(C)nnc1SCC(=O)Nc1ccc(Cl)cc1 was read as NS1 function inh 19.0%, SARS PLpro yeast 0.6%, Pf growth 96h -15.8%, Pf growth 48h 66.1%, Shiga toxin inh -0.7 and Cycloheximide cs -4.0.
Screening Cc1ccc(-c2noc(-c3ccno3)n2)cc1 returned NS1 function inh 4.0%, SARS PLpro yeast 0.0%, Pf growth 96h 30.7%, Pf growth 48h 40.6%, Shiga toxin inh 82.1* and Cycloheximide cs 49.3*.
COC(=O)c1ccc(/C=N/Nc2nc(C)c(C)s2)cc1 was read as NS1 function inh -41.1%, SARS PLpro yeast 17.6%, Pf growth 96h inconclusive, Pf growth 48h 48.1%, Shiga toxin inh 97.4* and Cycloheximide cs 63.5*.
Fc1ccc(-c2cn(-c3ccccc3)c3[n+]2CCS3)cc1 was read as NS1 function inh 2.1%, SARS PLpro yeast 0.3%, Pf growth 96h 0.415µM*, Pf growth 48h 0.928µM*, Shiga toxin inh -10.8 and Cycloheximide cs -2.2.
For CCOC(=O)C1CCN(S(=O)(=O)c2c(Cl)ccc3nonc23)CC1 the results were NS1 function inh -40.2%, SARS PLpro yeast -29.1%, Pf growth 96h 2.33µM*, Pf growth 48h -22.9%, Shiga toxin inh 1.9 and Cycloheximide cs 10.3.
COc1cc2c(cc1OC)[C@H](C)N(C(=O)NCc1ccccc1)CC2 was read as NS1 function inh -7.8%, SARS PLpro yeast 0.3%, Pf growth 96h -18.2%, Shiga toxin inh -4.9 and Cycloheximide cs -2.8.
CCOC(=O)c1ccc(NC(=O)CN2C(=O)C(CC)SC(CC)C2=O)cc1 (stereo not drawn) was read as NS1 function inh -4.7%, SARS PLpro yeast 4.5%, Pf growth 96h 49.6%, Pf growth 48h 9.9%, Shiga toxin inh -6.9 and Cycloheximide cs -0.3.
